Screens from PubChem BioAssay.
HP1b binding inh = inhibitors of HP1-beta chromodomain binding to methylated histone tails | P83916 | AlphaScreen HP1-beta / biotin-H3K9me3 peptide binding | Potency, µM (highest dose often 114 µM), for the others: at the top dose activity change, negative = inhibition, actives largely listed as inhibitors | actives 0.56% (n = 390,000); note: potency is the fitted concentration of half-maximal effect; nearly all actives have a fitted effect of over 70% in size
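AlphaScreen: HP1-beta (50 nM) preformed 30 min with biotin-H3(1-18)K9me3 peptide (50 nM) in PBS pH 7.4, 0.01% Tween-20. Compound added for 30 min at RT, then streptavidin donor/nickel chelate acceptor beads (10 ug/mL) for 30 min.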
BAZ2B block = BAZ2B (human) inhibition; Potency, µM (highest dose often 114 µM), inactives show top-dose activity change, negative = inhibition, usual class: inhibitors; actives 4.4% (n = 360,000); AlphaScreen BAZ2B-H3K14Ac peptide displacement; AID 504333; note: potency is the fitted concentration of half-maximal effect; % is set by controls: 0 for no effect and ±100 for the full control effect; nearly all actives have a fitted effect of over 60% in size
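Compounds, titrated to a top concentration of 110 uM, were incubated 30 min at room temperature with preformed BAZ2B/acetyl-K14 H3 peptide complex (50 nM each). Proximity signal was measured by AlphaScreen after 20 min with beads.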
CtBP-E1A blk = blocks the CtBP interaction with E1A. AID 651724. AlphaScreen GST-E1A/His-CtBP binding, 1536-well; hits give low values. actives 0.49% (n = 340,000). activity change, % (test concentration not listed); in the data active = activity change below about -65%; inconclusive = mostly about -30% to -63%; note: % is set by controls: 0 for no effect and ±100 for the full control effect
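Homogeneous bead-based format: GST-tagged E1A captured on glutathione donor beads, His-tagged CtBP on nickel acceptor beads; compounds precede bead addition by 2 h at 37 °C.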
JMJD2A Tudor inh = blocks the human JMJD2A Tudor domain. AlphaScreen JMJD2A-Tudor / H3K4me3 peptide binding. Potency, µM (titrated, usually from 114 µM), without a hit: top-dose activity change, negative = inhibition, hits mostly inhibitors. actives 4.4% (n = 390,000); note: potency is the fitted concentration of half-maximal effect; % is set by controls: 0 for no effect and ±100 for the full control effect; nearly all actives have a fitted effect of over 50% in size
Target sequence (O75164 whole entry, looked up, the tested form may be a part): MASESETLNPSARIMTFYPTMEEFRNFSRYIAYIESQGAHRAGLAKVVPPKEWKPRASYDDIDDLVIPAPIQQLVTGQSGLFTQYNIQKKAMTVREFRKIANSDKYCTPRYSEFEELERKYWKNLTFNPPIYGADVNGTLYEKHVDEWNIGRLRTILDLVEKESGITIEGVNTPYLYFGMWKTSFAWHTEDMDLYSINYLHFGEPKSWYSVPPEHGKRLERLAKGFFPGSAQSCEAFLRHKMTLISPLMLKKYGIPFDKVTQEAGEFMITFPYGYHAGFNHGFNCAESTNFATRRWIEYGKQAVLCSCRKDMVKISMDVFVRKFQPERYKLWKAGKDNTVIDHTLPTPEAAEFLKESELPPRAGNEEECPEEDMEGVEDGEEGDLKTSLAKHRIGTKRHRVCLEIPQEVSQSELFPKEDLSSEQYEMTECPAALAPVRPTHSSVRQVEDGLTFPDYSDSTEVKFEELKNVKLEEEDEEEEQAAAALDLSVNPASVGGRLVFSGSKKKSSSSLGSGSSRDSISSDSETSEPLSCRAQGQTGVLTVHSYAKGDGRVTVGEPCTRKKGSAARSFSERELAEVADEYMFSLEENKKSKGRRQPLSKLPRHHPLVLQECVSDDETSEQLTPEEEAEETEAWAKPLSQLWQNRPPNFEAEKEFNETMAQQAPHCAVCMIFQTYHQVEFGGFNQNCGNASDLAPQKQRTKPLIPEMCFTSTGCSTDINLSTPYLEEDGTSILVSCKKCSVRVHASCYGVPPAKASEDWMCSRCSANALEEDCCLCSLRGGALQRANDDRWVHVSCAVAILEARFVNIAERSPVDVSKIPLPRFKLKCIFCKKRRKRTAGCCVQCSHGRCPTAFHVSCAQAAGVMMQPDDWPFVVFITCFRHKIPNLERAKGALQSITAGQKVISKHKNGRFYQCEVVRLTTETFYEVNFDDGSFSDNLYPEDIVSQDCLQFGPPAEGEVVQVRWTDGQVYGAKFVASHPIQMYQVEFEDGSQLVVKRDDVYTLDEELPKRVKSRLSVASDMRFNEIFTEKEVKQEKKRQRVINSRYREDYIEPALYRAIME
Six1-Eya2 blk = blocks human Six1 binding to Eya2. AlphaScreen GST-Six1/His-Eya2 binding, biochemical; hits give low values. activity change, % (concentration not given with the values). actives 0.56% (n = 360,000); in the data active = activity change below about -65%; inconclusive = mostly about -30% to -63%; note: % is set by controls: 0 for no effect and ±100 for the full control effect
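Six1/Eya2 binding was read as AlphaScreen signal after compounds were pinned into GST-Six1 plus His-tagged Eya2 (5X stock 250/500 nM) in pH 8.0 Tris/NaCl/TCEP buffer, beads added, then incubated 1 h, 37 C, dark.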
G9a block = G9a (human) methyltransferase inhibition; G9a H3K9 monomethylation, AlphaScreen, 2 h; Potency, µM (titrated, usually from 102 µM), for the others: at the highest dose activity, negative = inhibition, usual class: inhibitors; actives 8.8% (n = 350,000); AID 504332; note: potency is the fitted concentration of half-maximal effect; % is set by controls: 0 for no effect and ±100 for the full control effect; nearly all actives have a fitted effect of over 75% in size
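Chemiluminescent proximity detection of H3K9 monomethylation, read after 10 min bead incubation in the dark. Reaction: 20 nM G9a, 500 nM biotin-H3K9 peptide, 20 uM SAM cofactor, 2 h, room temperature, following 15 min enzyme-compound preincubation.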
Active calls of the source: *; ? = inconclusive; · = no result shown; [ ] = dose if it differs, or a comment. A selection: hits, their analogues and other compounds. The true share with any hit is near 10%. Unless noted, calls come from the whole dose curve; as a rule, active = well fitted inhibition curve with a large enough effect; inconclusive = small, poorly fitted or top-dose-only effect; inactive = no such curve, though single readings can be large or run the other way.

SMILES | HP1b binding inh | BAZ2B block | CtBP-E1A blk | JMJD2A Tudor inh | Six1-Eya2 blk | G9a block
O=C(CSc1ncccn1)N1CCN(C(=O)CSc2ncccn2)CC1 | 15% | -2% | 8 | -5% | 6 | 0%[59 µM]
O=C(c1cnc2n(c1=O)CCS2)N(c1ccccc1)C1CCCCC1 | 26% | 10% | 2 | -3% | 7 | -9%[2.33 µM]
C/C(CCC(=O)OC[C@H]1O[C@H](C#Cc2ccccc2)C=C[C@@H]1Oc1ccc(C)cc1)=N\O[C@@H](C)CN1CCCCc2nc(C)c(C)cc21 | · | -37% | · | · | · | 35µM*
O=C1CSC(c2cn(-c3ccccc3)nc2-c2ccccc2)N1Cc1ccco1 (centres undefined) | -14% | ? | -18 | ? | -19 | 11µM*
COc1cccc(C2c3[nH]c4ccccc4c3C[C@H]3C(=O)N(CCCCCO)CC(=O)N23)c1 (some centres undefined) | 27% | ? | 0 | -14% | 0 | -7%
O=C(O)[C@@H]1[C@H]2C[C@H]3c4[nH]c5ccccc5c4CCN3C[C@@H]2CC[C@@H]1O | -36% | ? | -15 | 56µM* | -17 | ?
O=[N+]([O-])c1cc(C(F)(F)F)ccc1NCCc1c[nH]c2ccc(O)cc12 | ? | 40µM* | -12 | 22µM* | ? | ?
Nc1nnc(CC(=O)N/N=C\c2cc([N+](=O)[O-])ccc2O)s1 | 29% | 28µM* | -91* | ? | -92* | ?
CC(=O)Nc1ccc(NC(=O)C2CC(=O)N(Cc3ccco3)C2)cc1 (centres undefined) | 44% | 1% | 5 | -9% | -8 | 16µM*
Cc1nnc(SCc2cc(=O)oc3ccc4ccccc4c23)n1Cc1ccccc1 | 28% | -2% | -9 | -30% | -11 | 35µM*
Cc1cccc(Nc2ncc3c(n2)CC(c2ccco2)CC3=O)c1 (centres undefined) | 17% | -2% | -8 | 10% | -5 | 13%[12.7 µM]
O=C(CCn1cnc(-c2ccccc2)c1-c1ccccc1)N/N=C/c1ccc(O)cc1 | ? | ? | -17 | 25µM* | -11 | ?
CC(C)CNc1ncnc2c1ncn2[C@H]1CN(Cc2ccc3c(c2)OCO3)C[C@@H](CO)O1 | · | · | 4 | · | -2 | ·
Cc1nc(-c2cccc(Cl)c2)n[nH]1 | 19% | -15% | -3 | -17% | 5 | ?
Cn1cccc1/C=N\NC(=O)Cc1ccc(Br)c2ccccc12 | 16% | -14% | · | -9% | -6 | 27%[59 µM]
O=C(NCC(=O)N1CCCCCC1)c1ccc(Br)cc1 | 16% | -14% | 1 | -22% | 2 | 22%
CC1(C)Cc2c(c(-c3ccco3)nc3sc4c(NCCN5CCOCC5)ncnc4c23)CO1 | -4% | -2% | -2 | -26% | 0 | 18µM*
COC(=O)c1ccccc1S(=O)(=O)N1CCC(C(=O)NCc2ccccn2)CC1 | · | · | 7 | · | -8 | ·
CC(=O)c1cc2c(cc1NC(=O)CN1CCCCCCC1)OCO2 | ? | 50µM* | 0 | ? | 8 | 10µM*
Cc1ccc(C(=O)Nc2ccc(CN3CCS(=O)(=O)CC3)cc2)cc1C | 4% | -16% | 7 | 0% | 9 | -9%
CCOc1ccc(-n2c(C)c(C(=O)OC)c3cc(O)ccc32)cc1 | 3% | ? | -3 | -24% | -7 | ·
COc1ccc(C2=Nn3c(nnc3-c3cccc(OC)c3)SC2)cc1 | · | · | · | -26% | · | ·
N/N=C(\Cc1cscn1)c1ccc(O)cc1O | 36% | -14% | -5 | -14% | -6 | 10µM*
CCc1ccc(C(=O)COC(=O)CCc2nc3ccccc3c(=O)[nH]2)cc1 | 15% | 5% | -1 | -21% | 2 | -16%[59 µM]
CCOc1ccc(N=c2cc(-c3ccc(OC)cc3)oc3ccccc23)cc1 | 25µM* | 13µM* | 1 | 16µM* | ? | 25µM*
SMILES | HP1b binding inh | BAZ2B block | CtBP-E1A blk | JMJD2A Tudor inh | Six1-Eya2 blk | G9a block
CC(=O)/C(=N/Nc1ccccc1C)N1CCOCC1 | 1% | -2% | -11 | 56µM* | 4 | 1µM*
CCC(=O)Nc1nnc(-c2ccccn2)o1 | 5% | 28µM* | 11 | 5.6µM* | -29 | 4.5µM*
COc1cc(NC(=S)NCCCO)c(OC)cc1Cl | 27% | -10% | · | -1% | 6 | 28µM*
CCOc1ccccc1N1CCN(C(=O)C2=CC=CN3CCS(=O)(=O)N=C23)CC1 | 33% | -5% | · | -1% | 28 | 1%[12.7 µM]
CCCCSc1nc2c(c(=O)[nH]c(=O)n2C)n1CCc1ccccc1 | 18% | -3% | 0 | -18% | 1 | ?
S=c1[nH]nc(C2CCCCC2)n1/N=C/c1ccncc1 | -15% | -15% | 0 | 5µM* | 14 | ?
CC[C@]12c3[nH]c4ccc(OC)cc4c3CCN1C(=O)C(CC(=O)NCCN1CCOCC1)C[C@@H]2C(=O)N1CCN(C(=O)c2ccco2)CC1 (some centres undefined) | 20% | · | 0 | -29% | 0 | ·
Cc1ccccc1-c1cc(C(=O)Nc2sc(C)c(C)c2C(N)=O)c2ccccc2n1 | ? | ? | -14 | ? | -4 | ?
O=C(NC(=S)Nc1cccc([N+](=O)[O-])c1)C1CCCCC1 | 18% | -8% | 1 | -12% | -2 | -14%[12.7 µM]
CC1CCc2c(sc3nnn(CC(=O)Nc4ccccc4Cl)c(=O)c23)C1 (centres undefined) | 38% | -12% | · | -15% | · | 0%[59 µM]
COc1cc(C(=O)NCC(C)(C)CNC(=O)c2cc(OC)c(OC)c(OC)c2)cc(OC)c1OC | 39% | 3% | -1 | -18% | 2 | 3%
Oc1ccc(Cl)cc1Nc1nc(NCC2CCCO2)c2ccccc2n1 (centres undefined) | 25% | · | · | -22% | · | ·
Cc1cc(C)cc(NC(=O)COc2coc(CN3CCc4ccccc43)cc2=O)c1 | 22% | ? | -1 | -31% | -6 | 50µM*
COc1cc(NS(=O)(=O)c2ccc3c(c2)CCCN3C(C)=O)cc(OC)c1OC | 22% | 0% | · | -5% | · | 9%[59 µM]
